Results as given in PubChem BioAssay (Tox21).
Inconclusive results are not listed. Active and inactive are the calls of the source. Unless noted, calls come from the whole dose curve; as a rule, active = well fitted curve in the direction sought with a large enough effect in the repeat runs; inconclusive = weak or mixed curves; inactive = no such curve, though single readings can be large; an effect the other way counts as inactive or inconclusive.

Key:
[1] = target: Thyrotropin receptor (Homo sapiens) (UniProt P16473); assay: qHTS assay to identify small molecule agonists of the thyroid stimulating hormone receptor (TSHR) signaling pathway (AID 1224843; calls by dose curve; note: nearly all actives have a fitted effect of over 45% in size); conditions: TSHR-HEK293 cells, cAMP HTRF, agonist mode, 30 min; series mostly up to 92.4 µM
Chain of Thyrotropin receptor (Homo sapiens) (P16473 whole entry, looked up): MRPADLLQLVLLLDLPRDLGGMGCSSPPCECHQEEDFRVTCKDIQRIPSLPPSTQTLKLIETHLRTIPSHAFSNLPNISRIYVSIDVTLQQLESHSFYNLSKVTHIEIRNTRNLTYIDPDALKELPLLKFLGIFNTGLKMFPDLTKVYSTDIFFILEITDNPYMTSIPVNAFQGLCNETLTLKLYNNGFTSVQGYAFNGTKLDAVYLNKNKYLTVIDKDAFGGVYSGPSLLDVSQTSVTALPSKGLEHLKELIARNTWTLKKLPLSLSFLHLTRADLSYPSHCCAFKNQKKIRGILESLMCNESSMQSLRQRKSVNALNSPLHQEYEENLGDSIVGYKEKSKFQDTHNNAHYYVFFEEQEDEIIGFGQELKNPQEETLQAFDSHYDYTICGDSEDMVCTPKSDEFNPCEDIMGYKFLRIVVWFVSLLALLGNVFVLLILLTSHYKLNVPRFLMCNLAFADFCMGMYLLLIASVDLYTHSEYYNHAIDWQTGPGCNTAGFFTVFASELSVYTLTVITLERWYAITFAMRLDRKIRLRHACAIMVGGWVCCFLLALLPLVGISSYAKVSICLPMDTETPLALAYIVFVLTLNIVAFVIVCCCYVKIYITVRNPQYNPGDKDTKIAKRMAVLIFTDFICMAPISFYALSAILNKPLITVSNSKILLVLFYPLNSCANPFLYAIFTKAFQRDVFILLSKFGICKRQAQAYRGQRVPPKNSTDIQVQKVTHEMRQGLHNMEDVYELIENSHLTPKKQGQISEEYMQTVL
Outline: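 Compounds are titrated over 15 concentrations, in triplicate, onto TSHR-HEK293 cells seeded at 800/well. Plates sit 30 min at room temperature before cAMP-d2 and anti-cAMP cryptate are added; signal is read after a further hour.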

[2] = qHTS assay to identify small molecule agonists of the hypoxia (HIF-1) signaling pathway - cell viability counter screen (AID 1224844; calls by dose curve; note: nearly all actives have a fitted effect of over 50% in size); conditions: HRE-bla ME-180 viability, CellTiter-Glo luminescence, 17 h; series mostly up to 76.8 µM
Outline: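 Cytotoxicity was measured in parallel with the HRE-driven beta-lactamase readout: after 17 hrs of compound exposure at 37C, HRE-bla ME-180 cells received CellTiter-Glo and luminescence was recorded 30 min later.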

[3] = qHTS assay to identify small molecule agonists of H2AX (AID 1224845; active = well fitted activation curve with a large enough effect in the signal ratio in the repeat runs, not every such curve was filed as active; the % refers to the signal ratio); conditions: CHO-K1 phospho-H2AX Ser139 HTRF, 3 h; series mostly up to 154 µM
Outline: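 Wild-type CHO-K1 cells plated overnight, then exposed 3 hr at 37C to compounds at 15 concentrations (0.76% DMSO). Lysed, then HTRF anti-pH2AX(S139)-cryptate/anti-H2AX-d2 detection after 24 hr at room temperature; emissions 665 and 620 nm.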

[4] = qHTS assay to identify small molecule agonists of the hypoxia (HIF-1) signaling pathway (AID 1224846; active = well fitted activation curve with a large enough effect in the signal ratio in the repeat runs, not every such curve was filed as active; the % refers to the signal ratio); conditions: HRE-bla ME-180 cells, beta-lactamase ratio, 17 h; series mostly up to 76.8 µM
Outline: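 Compounds from the Tox21 10K library, dissolved in DMSO, are tested for induction of a hypoxia response element–controlled beta-lactamase reporter in ME-180 cells. Exposure lasts 17 hrs at 37C after a 5 hr settling period, followed by CCF4-AM FRET substrate.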

[5] = qHTS assay to identify small molecule agonists of H2AX - cell viability counter screen (AID 1224847; calls by dose curve; note: top concentration of the series differs between compounds; nearly all actives have a fitted effect of over 30% in size); conditions: CHO-K1 viability, CellTiter-Glo luminescence, 3 h; series mostly up to 154 µM
Outline: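 We seed wild-type CHO-K1 cells overnight, treat them for 3 hr at 37C with compounds in 15-concentration series, and quantify remaining viability by CellTiter-Glo luminescence.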

[6] = qHTS RealTime-Glo MT Cell Viability Assay in HepG2 cells - 24 hour (AID 1224867); conditions: RealTime-Glo luminescence; series mostly up to 76.8 µM; note: nearly all actives have a fitted effect of over 50% in size
Outline: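 Cell number in HepG2 cultures estimated from NanoLuc luminescence generated by metabolic reduction of a prosubstrate by living cells. The homogeneous, nonlytic format allowed repeated reads at 0, 8, 16, 24, 32 and 40 h of compound exposure.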

[7] = qHTS RealTime-Glo MT Cell Viability Assay in HEK293 cells - 32 hour (AID 1224868); conditions: RealTime-Glo luminescence; series mostly up to 76.8 µM; note: top concentration of the series differs between compounds; nearly all actives have a fitted effect of over 50% in size
Outline: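 Homogeneous bioluminescent viability format in HEK293 cells (600 cells/well). Following 5 h at 37 C/5% CO2, 23 nL compound was pintooled; the signal was measured repeatedly during 40 h incubation.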

[8] = A CellTox Green Cytotoxicity Assay to monitor cytotoxicity in HEK293 cells - 0 hour (AID 1224869); conditions: CellTox Green fluorescence; series mostly up to 76.8 µM; note: nearly all actives have a fitted effect of over 50% in size
Outline: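 Cells (HEK293, 600/well) and dye reagent are dispensed together. After 5 h at 37 C, 23 nL compound is pinned in. Plates stay at 37 C for 40 h with fluorescence read at 0h, 8h, 16h, 24h, 32h and 40h.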

[9] = qHTS assay to identify small molecule antagonists of the estrogen related receptor (ERR) signaling pathway from Tox21 library (AID 1224848); conditions: ERR reporter cell line, luciferase antagonist mode, 18 h; series mostly up to 92.4 µM; note: nearly all actives have a fitted effect of over 50% in size
Outline: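 First, 2,000 ERR cells per well were plated and held 6 h at 37 C/5% CO2. Next, compounds in DMSO were pinned in and left 18 h at 37 C. Finally, ONE-Glo was added and luminescence read after 30 min at room temperature.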

[10] = qHTS assay to identify small molecule agonists of the estrogen related receptor (ERR) signaling pathway from Tox21 library (AID 1224849; calls by dose curve; note: nearly all actives have a fitted effect of over 15% in size); conditions: ERR reporter cell line, ONE-Glo luciferase, 18 h; at 92.4 µM (top of the series) unless noted
Outline: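 Cells carrying the ERR reporter were plated and allowed to settle for 6 h, exposed to library compounds for 18 h at 37 C, then lysed with ONE-Glo and luminescence measured.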
% is set by controls: 0 for no effect and ±100 for the full control effect.

COc1cc(O)cc(O)c1
inactive: outcome [1] | Potency [2] | outcome [3] | outcome [4] | Potency [5] | outcome [6] | Potency [7] | Potency [8]

CO[Si](OC)(OC)OC
inactive: outcome [1] | Potency [2] | outcome [3] | outcome [4] | Potency [5] | outcome [6] | Potency [8]

Cc1ccc(N)cc1[N+](=O)[O-]
inactive: outcome [1] | Potency [2] | outcome [3] | outcome [4] | Potency [5] | outcome [6] | Potency [7] | Potency [8]

CC/C=C\C#N
inactive: outcome [1] | Potency [2] | outcome [3] | outcome [4] | Potency [5] | outcome [6] | Potency [7] | Potency [8]

Cc1cc(C)cc(OCC2CNC(=O)O2)c1 (stereo unspecified)
inactive: outcome [1] | Potency [2] | outcome [3] | outcome [4] | Potency [5] | outcome [6] | Potency [7] | Potency [8]

CCC(=O)c1cccc(Cl)c1
inactive: outcome [1] | Potency [2] | outcome [3] | outcome [4] | Potency [5] | outcome [6] | Potency [7] | Potency [8]

C#CC(O)CCCCC (stereo unspecified)
inactive: outcome [1] | Potency [2] | outcome [3] | outcome [4] | Potency [5] | outcome [6] | Potency [7] | Potency [8]

CCC(=O)Nc1cccc(N)c1
inactive: outcome [1] | Potency [2] | outcome [3] | outcome [4] | Potency [9] | activity change, positive = activation [10] -10.7% | outcome [6] | Potency [7] | Potency [8]

OCC(CO)(CO)COCC(CO)(CO)CO
inactive: outcome [1] | Potency [2] | outcome [3] | outcome [4] | Potency [5] | outcome [6] | Potency [7] | Potency [8]

CCn1cc(C(=O)O)c(=O)c2cc(F)c(N3CCN(C)CC3)cc21
inactive: activation [1] -0.535% [at 19 µM] | activity change, negative = cytotoxicity [2] -1.72% [at 15.8 µM] | activation (H2AX phosphorylation) [3] -0.959% [at 31.6 µM] | activation [4] -0.496% [at 15.8 µM] | activity change, negative = cytotoxicity [5] -2.01% [at 31.6 µM] | activity change, negative = cytotoxicity [6] 0.0471% [at 15.8 µM] | activity change, negative = cytotoxic [7] 4.88% [at 15.8 µM] | cytotoxicity [8] -2.39% [at 15.8 µM]

CCN(CC)S(=O)(=O)c1ccc(C(=O)O)cc1
inactive: outcome [1] | Potency [2] | outcome [3] | outcome [4] | Potency [5] | outcome [6] | Potency [8]

CC(C)CCCC(C)CCCC(C)CCCCC(C)CCCC(C)CCCC(C)C (stereo unspecified)
inactive: outcome [1] | Potency [2] | outcome [3] | outcome [4] | Potency [5] | outcome [6] | Potency [7] | Potency [8]

C=CCn1c(=O)n([C@@H]2O[C@H](CO)[C@@H](O)[C@H]2O)c2nc(N)[nH]c(=O)c21
inactive: outcome [1] | Potency [2] | outcome [3] | outcome [4] | Potency [5] | outcome [6] | Potency [7] | Potency [8]

NS(=O)(=O)c1cc2c(cc1Cl)NC(CSCc1ccccc1)=NS2(=O)=O
inactive: outcome [1] | Potency [2] | outcome [3] | Potency [5] | outcome [6] | Potency [7] | Potency [8]

NS(=O)(=O)c1cc(C2(O)NC(=O)c3ccccc32)ccc1Cl (stereo unspecified)
inactive: outcome [1] | Potency [2] | outcome [3] | Potency [5] | outcome [6] | Potency [7] | Potency [8]

CC(=O)NC(Cc1ccccc1)C(=O)O (stereo unspecified)
inactive: outcome [1] | Potency [2] | outcome [3] | outcome [4] | outcome [6] | Potency [7] | Potency [8]

NCC[C@H](O)C(=O)N[C@@H]1C[C@H](N)[C@@H](O[C@H]2O[C@H](CN)[C@@H](O)[C@H](O)[C@H]2O)[C@H](O)[C@H]1O[C@H]1O[C@H](CO)[C@@H](O)[C@H](N)[C@H]1O
inactive: activation [1] -3.02% [at 0.349 µM] | activity change, negative = cytotoxicity [2] 3.37% [at 0.29 µM] | activation (H2AX phosphorylation) [3] 0.216% [at 0.582 µM] | activity change, negative = cytotoxicity [5] 2.46% [at 0.582 µM] | activity change, negative = cytotoxicity [6] 1.55% [at 0.29 µM] | activity change, negative = cytotoxic [7] 4.99% [at 0.29 µM] | cytotoxicity [8] -5.15% [at 0.29 µM]

N#CCN(CC#N)CCN(CC#N)CC#N
inactive: outcome [1] | Potency [2] | outcome [3] | outcome [4] | outcome [6] | Potency [7] | Potency [8]

Cc1ccccc1Br
inactive: outcome [1] | Potency [2] | outcome [3] | outcome [4] | Potency [9] | activity change, positive = activation [10] -0.692% | outcome [6] | Potency [7] | Potency [8]

OCc1ccccn1
inactive: outcome [1] | Potency [2] | outcome [3] | outcome [4] | Potency [9] | activity change, positive = activation [10] 4.19% [at 42.5 µM] | outcome [6] | Potency [7] | Potency [8]
